# Measurements as given in PubChem BioAssay (NCI).
# Compounds without any hit were thinned out: in the full panel of roughly 83,000, 20% have a hit.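 Each cell line was grown in a 96-well plate and treated with one concentration of compound for 48 hours. Values below 10 were considered active.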 Unmarked numbers belong to inactive results. Calls of active or inactive are those of the source.
# Legend:
# Assay in all cases: NCI-60 one-dose screen, 48 h (100 = growth as untreated, 0 = no growth, -100 = all killed)
# [1] = system: SR leukemia; details: 10 µM unless noted
# [2] = system: RPMI-8226 leukemia; details: 10 µM
# [3] = system: OVCAR-8 ovarian; details: 10 µM unless noted
# [4] = system: OVCAR-5 ovarian; details: 10 µM unless noted
# [5] = system: OVCAR-4 ovarian; details: 10 µM unless noted
# [6] = system: SK-OV-3 ovarian; details: 10 µM
# [7] = system: IGROV1 ovarian; details: 10 µM unless noted
# [8] = system: OVCAR-3 ovarian; details: 10 µM unless noted
# [9] = system: HS 578T breast; details: 10 µM unless noted
# [10] = system: NCI/ADR-RES ovarian; details: 10 µM unless noted
# [11] = system: T-47D breast; details: 10 µM
# [12] = system: BT-549 breast; details: 10 µM unless noted
# [13] = system: MDA-MB-435 melanoma; details: 10 µM unless noted
# [14] = system: SW-620 colon; details: 10 µM unless noted
# [15] = system: MCF7 breast; details: 10 µM unless noted
# [16] = system: HCT-116 colon; details: 10 µM unless noted
# [17] = system: HCC-2998 colon; details: 10 µM unless noted
# [18] = system: KM12 colon; details: 10 µM unless noted
SMILES,growth [1],growth [2],growth [3],growth [4],growth [5],growth [6],growth [7],growth [8],growth [9],growth [10],growth [11],growth [12],growth [13],growth [14],growth [15],growth [16],growth [17],growth [18]
CC(=O)Nc1ccccc1-c1n[nH]c(=O)[nH]c1=O,107%,103%,106%,96.4%,93.6%,99.1%,104%,113%,77.9%,102%,97.5%,112%,97.9%,96.4%,101%,104%,116%,105%
O=C1C2CC3C(CC2C(=O)[N]1[Sn]([c]1ccccc1)([c]1ccccc1)[c]1ccccc1)C1(Cl)C(Cl)=C(Cl)C3(Cl)C1(Cl)Cl (stereo unspecified),-50.1% (active),-52.3% (active),-97.5% (active),-100% (active),-83% (active),-100% (active),-66.2% (active),-97.3% (active),-20% (active),-55.5% (active),-50.3% (active),-95.3% (active),-96.4% (active),-79.7% (active),-64.7% (active),-83.9% (active),-82.2% (active),-91.3% (active)
CCOC(=O)C(CC(c1ccccc1)N1CCCCC1)[N+](=O)[O-] (stereo unspecified),77.7%,57.9%,87.1%,104%,96.5%,97.7%,76.3%,53.3%,98.6%,61.4%,59.1%,94.8%,93.7%,84.9%,63.3%,54.8%,108%,37.8%
O=c1[nH]c(=S)[nH]c(=O)n1Cc1cccc2ccccc12,102%,106%,99.7%,107%,93.4%,102%,115%,113%,102%,108%,99.5%,107%,99.7%,103%,80.9%,102%,86.5%,105%
O=C1C=CC(=O)N1CCCCCCCCCCN1C(=O)C=CC1=O,29.1%,52.9%,78.2%,103%,102%,126%,69.5%,38.2%,67.4%,73.1%,77.9%,101%,68.6%,4.62% (active),82.7%,32.9%,90.7%,86.2%
COc1cc2nc(N3CCC[C@H](NC4=CC(=O)c5ccccc5C4=O)C3)nc(N)c2cc1OC,-20.1% (active),-50.1% (active),-57.2% (active),125%,-88% (active),116%,-81.6% (active),-57.7% (active),-49.1% (active),29.4%,-56.2% (active),105%,-96.1% (active),-45.1% (active),-77.3% (active),-85.3% (active),92.9%,-39.2% (active)
COc1ccc(-n2c(SCc3cc(OC)c(OC)c(OC)c3)nc3ccc(C)cc3c2=O)c(OC)c1,7.68% (active),-4.23% (active),45.6%,43.2%,57.4%,45.3%,35.7%,-4.61% (active),6.73% (active),1.42% (active),33.1%,32.1%,-55% (active),21%,15.5%,18.1%,45.5%,18.1%
COc1ccc(S(=O)(=O)ON=C2C=C(C)C(=O)C(C)=C2)cc1,31.8%,35.1%,93.1%,103%,55.4%,66.9%,95%,68.5%,101%,98.5%,40.3%,97.7%,18.1%,60.7%,64%,44.9%,112%,97.6%
COc1cc(C2=NN(c3ccc(S(N)(=O)=O)cc3)C(c3ccc(Cl)cc3)C2)cc(OC)c1OC (stereo unspecified),17.5%,-5.03% (active),40%,77.5%,42.4%,77.9%,60.9%,47.1%,58.4%,37.5%,20.4%,57.9%,29.2%,44.3%,25.2%,23.2%,45.9%,37.6%
Cn1c2c(cc(S(=O)(=O)c3ccccc3)c1=O)CCc1c-2cnn1-c1cccc(Cl)c1,77.6%,82.6%,88.8%,93%,60.9%,86.8%,97.5%,98.1%,92%,90.6%,64.4%,92.4%,87.9%,110%,90.4%,88.2%,111%,101%
COc1cc(/C=C/C(=O)C2=C(/C=C/c3ccc(O)c(OC)c3)NC(=O)NC2c2ccc(O)c(OC)c2)ccc1O (stereo unspecified),79%,76.2%,86.3%,94.2%,93%,116%,113%,104%,81%,107%,86.7%,93.4%,93.4%,94.2%,82.1%,73.3%,119%,101%
CN1CCn2c(c(Sc3ccc(C(=O)NO)cc3)c3ccccc32)C1=O,0.516% (active),-19.9% (active),-46.5% (active),24.3%,14%,57.4%,-44.1% (active),-32.5% (active),49.3%,64.1%,14.6%,2.47% (active),-74.6% (active),-14.4% (active),27.1%,-39.3% (active),-37.8% (active),-51.4% (active)
COc1cc(C2C3=C(COC3=O)N(CCO)c3cc4c(cc32)OCO4)cc(OC)c1O (stereo unspecified),21.5%,21.8%,42.8%,72%,48.3%,31.8%,36%,-25.9% (active),3.31% (active),73.3%,35.3%,59.9%,-39.6% (active),14.8%,19.6%,16.7%,28.4%,20.9%
Cn1c(=O)c2c(-c3ccccc3F)n(-c3ccc4c(c3)OCO4)cc2n(C)c1=O,68.1%,52.9%,99.1%,98.6%,104%,110%,101%,114%,88.2%,95.8%,81.3%,95.1%,88.6%,102%,94.5%,85.8%,92.2%,102%
Cc1nn(-c2ccccc2)c2nc3nc4c(c(N)c3c(-c3ccc(Cl)cc3)c12)CCC4,-25.9% (active),82.3%,83%,93.2%,101%,98.6%,84.5%,111%,99.5%,95.2%,102%,114%,95.1%,50.8%,87.5%,58.2%,109%,96.6%
O=C1C(Cl)=C(NCCCN2CCOCC2)C(=O)c2ccccc21,39.2%,78.3%,96.1%,111%,77.1%,102%,56.4%,96.4%,99.7%,99.1%,102%,97.2%,63.9%,79.2%,74.6%,97.5%,91.3%,91.4%
O=C1/C(=C/c2ccc(Cl)cc2)CN(Cc2cn(CCCNc3ccnc4cc(Cl)ccc34)nn2)C/C1=C\c1ccc(Cl)cc1,-31.9% (active),-49.3% (active),-42.3% (active),-74.1% (active),-9.71% (active),-48.5% (active),-0.666% (active),-90.4% (active),9.27% (active),2.36% (active),-10.8% (active),-87.6% (active),-86.7% (active),-75.6% (active),-97.9% (active),-64.4% (active),-88% (active),-75.1% (active)
